Calls of active or inactive are those of the source. Unless noted, the rule behind the calls is not given here.

Our source for the composite z-score and z-score values is PubChem BioAssay.

In assay [1] the test system is Wnt5a (protein binding on small-molecule microarray). The assay can be described thus: small molecules binding Wnt5a protein – biophysical, small-molecule microarray, 635/667 nm fluorescence, primary screen (AID 1142).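 Note: fluorescence read at 667 nm with signal to noise per printed feature.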 The note with it: 635 nm fluorescence, higher = more signal.
Assay [2] is described as follows: ATP-based viability of Huh7 replicon cells – cell-based, CellTiter-Glo luminescence, basal, 48 h, cytotoxicity control for HCV replication inhibitor project, primary screen (AID 1143).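 Note: Huh7 hepatoma cells carrying a hepatitis C replication reporter with no stimulus; test concentration not given here.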 The settings on record: higher = more signal, called active from +8 up or from −8 down. For orientation: Replicon systems follow genome replication, usually without infectious particles.

A short description of assay [3]: Pseudomonas biofilm growth suppression – PAO1 strain, BacTiter-Glo luminescence, LB-PBS, primary screen (AID 1144). The settings on record: P. aeruginosa PAO1 biofilm, 12 h, higher = more signal.
Assay [4] is described as follows: basal CRE-LacZ reporter activity in PC12 – cell-based, unstimulated, primary screen (AID 1145). The settings on record: no forskolin, luminescence, 4.5 h, higher = more signal, called active from +8 up or from −8 down.
Assay [5] in a line: forskolin-driven CRE-LacZ activity in PC12 – cell-based, CRE-LacZ reporter, forskolin-stimulated, primary screen (AID 1146).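 Note: PC12 cells with 6xCRE LacZ reporter stimulated by forskolin 10 µM; beta-galactosidase reporter signal reflecting CREB driven transcription.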 The settings on record: luminescence, 4.5 h, higher = more signal, called active from +8 up or from −8 down.
The target in assay [6] is Streptavidin (Streptomyces avidinii) (UniProt P22629). The assay can be described thus: compounds binding control protein streptavidin – biophysical, small-molecule microarray, 635/667 nm fluorescence, artefact control for SMM compound annotation, primary screen (AID 1147).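 Note: signal reflects streptavidin binding to arrayed compounds as a control protein.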 The note with it: higher = more signal.
Assay [7] in a line: probe aInhba binding on compound microarray – biochemical, small-molecule microarray, 635/667 nm fluorescence, primary screen (AID 1148).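 Note: score merges 667nm spot fluorescence with signal-to-noise for antibody binding to printed compounds.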 The settings on record: higher = more signal.
In assay [8] the target is Torsin-1A (Homo sapiens) (UniProt O14656). Nature of the assay: TOR1A wild-type binding on microarray – cell lysate, small-molecule microarray, lysate, 635/667 nm, primary screen (AID 1149). The settings on record: COS7 hTOR1A-WT lysate, 635 nm fluorescence, higher = more signal.
Assay [9] shares this target. Nature of the assay: torsin A mutant lysate binding on microarrays – cell lysate, small-molecule microarray, COS7 lysate, 635/667 nm fluorescence, primary screen (AID 1150).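 Note: score pools 667 nm emission and signal to noise measuring lysate protein binding.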 The note with it: COS7 hTOR1A mutant lysate, 635 nm fluorescence, higher = more signal.
The test system of assay [10] is Sonic hedgehog protein (Shh). Nature of the assay: Sonic hedgehog microarray binding compounds – biochemical, small-molecule microarray, 635/667 nm fluorescence, primary screen (AID 1151).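 Note: Shh protein binding to compounds spotted on small-molecule microarray slides; score combines spot fluorescence intensity with signal-to-noise across triplicate slides.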 The note with it: 635 nm fluorescence, higher = more signal.
Assay [11] can be described thus: optical density shifts of acrAB sulA E. coli – strain DRC41, OD650, 48 h, E. coli filamentation inducer project, primary screen (AID 1152).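 Note: E. coli MC1000 strain DRC41 lacking acrAB efflux pump and sulA.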 The note with it: higher = more signal, called active from +8 up or from −8 down.
Assay [12] in a line: probe aLefty1 binding on compound microarray – biochemical, small-molecule microarray, 635/667 nm fluorescence, primary screen (AID 1153).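 Note: score merges spot fluorescence with signal-to-noise ratio from the scanned slide images.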 The note with it: higher = more signal.
Assay [13] in a line: plasmodial surface anion channel blockers, osmotic lysis – cell-based, P. falciparum Indochina, OD700, 1 h, primary screen (AID 1154). The settings on record: P. falciparum Indochina infected RBC osmotic lysis, higher = more signal, called active from +8 up or from −8 down.
Assay [14] can be described thus: plasmodial surface anion channel blockers, osmotic lysis – cell-based, P. falciparum Indochina, OD700, 2 h, primary screen (AID 1155).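 Note: lysis reports solute entry through the parasite surface anion channel PSAC.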 The settings on record: P. falciparum Indochina infected erythrocytes, higher = more signal, called active from +8 up or from −8 down.
A short description of assay [15]: changes in parasitized red cell lysis, either direction – P. falciparum Indochina, OD700, 3 h, PSAC antagonist project, primary screen (AID 1156). The settings on record: P. falciparum-infected erythrocytes, osmotic lysis, higher = more signal, called active from +8 up or from −8 down.
A short description of assay [16]: plasmodial surface anion channel blockers, osmotic lysis – cell-based, P. falciparum Indochina, OD700, 18 h, primary screen (AID 1157). The note with it: P. falciparum Indochina infected erythrocytes, osmotic lysis OD700, 18 h; higher = more signal, called active from +8 up or from −8 down.
The nature of assay [17]: S6 kinase pathway phospho-S6 level changes – cell-based, A549, cytoblot, luminescence, serum-stimulated, primary screen (AID 1158).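 Note: serum-stimulated A549 lung adenocarcinoma cells; signal is phosphorylated S6 detected by cytoblot immunostaining with HRP secondary.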 The note with it: 5 h, higher = more signal.
For assay [18], the target named is NADPH oxidase 2 (Homo sapiens) (UniProt P04839). Nature of the assay: compounds shifting NOX2 Amplex Red fluorescence – cell-based, HEK293-NOX2, PMA-stimulated, NOX inhibitor project, primary screen (AID 1159). Note: test concentration not given here. The settings on record: 45 min, higher = more signal, called active from +8 up or from −8 down.
The target of assay [19] is NADPH oxidase 4 (Homo sapiens) (UniProt Q9NPH5). Nature of the assay: compounds shifting NOX4 Amplex Red fluorescence – cell-based, HEK293-NOX4, tetracycline-induced, NOX inhibitor project, primary screen (AID 1160). The note with it: HEK293-NOX4, Amplex Red H2O2 fluorescence, 45 min; higher = more signal, called active from +8 up or from −8 down.
Assay [20] concerns the target NADPH oxidase 5 (Homo sapiens) (UniProt Q96PH1). The assay can be described thus: compounds shifting NOX5 Amplex Red fluorescence – cell-based, HEK293-NOX5, NOX inhibitor project, primary screen (AID 1161). The settings on record: HEK293-NOX5, ionomycin, 45 min, higher = more signal.

Chain of NADPH oxidase 4 (Homo sapiens) (Q9NPH5 whole entry, looked up): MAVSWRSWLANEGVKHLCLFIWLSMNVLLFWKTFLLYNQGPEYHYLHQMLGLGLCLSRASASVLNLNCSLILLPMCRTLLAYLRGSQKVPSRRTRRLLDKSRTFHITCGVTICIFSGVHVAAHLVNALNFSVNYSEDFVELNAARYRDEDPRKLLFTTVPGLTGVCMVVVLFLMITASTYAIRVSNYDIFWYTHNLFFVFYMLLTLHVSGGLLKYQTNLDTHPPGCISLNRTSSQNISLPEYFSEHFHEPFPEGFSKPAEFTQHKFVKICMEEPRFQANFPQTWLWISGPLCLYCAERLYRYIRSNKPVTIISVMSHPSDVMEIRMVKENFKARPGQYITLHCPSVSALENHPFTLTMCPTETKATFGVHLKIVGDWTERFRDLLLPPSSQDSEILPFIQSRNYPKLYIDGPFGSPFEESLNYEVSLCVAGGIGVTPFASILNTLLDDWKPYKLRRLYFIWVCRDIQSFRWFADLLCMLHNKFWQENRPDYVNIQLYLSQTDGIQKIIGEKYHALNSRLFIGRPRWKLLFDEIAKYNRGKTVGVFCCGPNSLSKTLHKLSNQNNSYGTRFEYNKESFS
Chain of Streptavidin (Streptomyces avidinii) (P22629 whole entry, looked up): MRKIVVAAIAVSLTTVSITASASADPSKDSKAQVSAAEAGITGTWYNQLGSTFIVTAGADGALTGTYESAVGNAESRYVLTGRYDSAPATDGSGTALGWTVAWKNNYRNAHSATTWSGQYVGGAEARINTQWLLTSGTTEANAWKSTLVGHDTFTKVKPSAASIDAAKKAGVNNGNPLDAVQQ
Chain of NADPH oxidase 2 (Homo sapiens) (P04839 whole entry, looked up): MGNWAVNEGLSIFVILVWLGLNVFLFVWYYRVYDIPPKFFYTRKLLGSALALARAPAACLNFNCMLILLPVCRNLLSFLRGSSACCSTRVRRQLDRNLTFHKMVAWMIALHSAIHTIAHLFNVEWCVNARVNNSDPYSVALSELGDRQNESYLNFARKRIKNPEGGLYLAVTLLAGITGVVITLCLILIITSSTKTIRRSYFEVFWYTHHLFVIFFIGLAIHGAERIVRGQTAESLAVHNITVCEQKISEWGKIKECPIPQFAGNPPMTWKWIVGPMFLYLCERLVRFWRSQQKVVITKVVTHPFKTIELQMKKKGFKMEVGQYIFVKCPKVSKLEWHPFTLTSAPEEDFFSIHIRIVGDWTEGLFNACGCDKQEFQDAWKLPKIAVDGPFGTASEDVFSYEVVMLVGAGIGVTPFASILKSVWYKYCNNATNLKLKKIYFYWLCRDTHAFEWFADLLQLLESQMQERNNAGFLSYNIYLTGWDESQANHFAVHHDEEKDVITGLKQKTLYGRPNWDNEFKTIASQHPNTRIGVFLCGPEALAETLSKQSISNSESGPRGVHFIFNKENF
Chain of NADPH oxidase 5 (Homo sapiens) (Q96PH1 whole entry, looked up): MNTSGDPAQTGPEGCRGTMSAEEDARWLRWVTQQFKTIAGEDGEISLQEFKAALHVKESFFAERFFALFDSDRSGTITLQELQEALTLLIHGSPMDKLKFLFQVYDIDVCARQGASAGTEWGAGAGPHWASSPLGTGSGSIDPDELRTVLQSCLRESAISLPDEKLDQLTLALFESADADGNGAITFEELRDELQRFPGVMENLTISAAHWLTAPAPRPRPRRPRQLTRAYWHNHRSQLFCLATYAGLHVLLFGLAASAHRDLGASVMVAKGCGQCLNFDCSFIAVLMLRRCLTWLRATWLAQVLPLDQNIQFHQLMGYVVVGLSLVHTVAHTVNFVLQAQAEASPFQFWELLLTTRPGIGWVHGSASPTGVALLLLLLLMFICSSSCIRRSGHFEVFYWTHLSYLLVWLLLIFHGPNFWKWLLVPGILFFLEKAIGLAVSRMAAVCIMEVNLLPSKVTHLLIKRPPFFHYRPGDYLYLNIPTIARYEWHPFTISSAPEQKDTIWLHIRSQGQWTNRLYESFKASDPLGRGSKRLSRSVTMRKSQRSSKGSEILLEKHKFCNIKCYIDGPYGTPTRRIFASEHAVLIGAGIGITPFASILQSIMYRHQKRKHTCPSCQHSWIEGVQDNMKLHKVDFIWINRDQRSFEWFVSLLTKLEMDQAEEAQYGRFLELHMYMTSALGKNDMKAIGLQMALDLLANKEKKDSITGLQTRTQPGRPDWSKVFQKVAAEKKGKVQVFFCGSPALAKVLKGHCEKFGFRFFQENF
Chain of Torsin-1A (Homo sapiens) (O14656 whole entry, looked up): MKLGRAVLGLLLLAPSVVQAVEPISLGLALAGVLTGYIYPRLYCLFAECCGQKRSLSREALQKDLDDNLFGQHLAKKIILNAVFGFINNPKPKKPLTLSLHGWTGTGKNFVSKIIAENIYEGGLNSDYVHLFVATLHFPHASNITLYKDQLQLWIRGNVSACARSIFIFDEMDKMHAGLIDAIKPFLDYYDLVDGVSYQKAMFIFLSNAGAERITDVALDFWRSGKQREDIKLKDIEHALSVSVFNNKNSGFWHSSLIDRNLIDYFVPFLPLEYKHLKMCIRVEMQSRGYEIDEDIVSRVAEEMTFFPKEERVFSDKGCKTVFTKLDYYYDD

As for `O=C1CCCC2OC12C(O)CCc1ccccc1` (stereo not given), the composite z-score is 0.154 in [1]; 0.035 in assay [6]; -0.214 in assay [7]; 0.0994 in assay [8]; -0.0582 in [9]; 0.174 in [10]. The compound also yielded a composite z-score in assay [12] of -0.541. Besides, the z-score in assay [2] was 0.564 (inactive); in [3] it was 0.357 (inactive); in assay [4] it was 1.18 (inactive); in assay [5], 0.0396 (inactive); in [11] it was 0.508 (inactive); in [13], -0.272 (inactive). Further, the z-score is -0.521 (inactive) in assay [14]; -0.0749 (inactive) in assay [15]; -0.169 (inactive) in assay [16]; 0.172 in [17]; 0.504 (inactive) in assay [18]; -0.142 (inactive) in assay [19]. The z-score in [20] is 0.0429.

As to `CC(C)=NOCc1ccc(-c2cc(-c3ccccc3)no2)cc1`, the composite z-score is 0.102 in assay [1]; 0.06 in assay [6]; -0.23 in assay [7]; 0.299 in [8]; -0.223 in assay [9]; 0.253 in assay [10]. The composite z-score in assay [12] is -0.283. For the same compound, the z-score in assay [2] is 0.517 (inactive); in [3], 1.5 (inactive); in assay [4], -0.797 (inactive); in assay [5], 0.275 (inactive); in assay [11], 0.433 (inactive); in [13], 0.251 (inactive). In addition, the z-score was 0.367 (inactive) in assay [14]; -0.201 (inactive) in [15]; -0.0729 (inactive) in [16]; 0.321 in assay [17]; -2.54 (inactive) in [18]; 0.311 (inactive) in assay [19]. Moreover, the z-score in assay [20] was -0.0709.

For `COCCOC(=O)N1C(=O)[C@@]2(c3ccccc31)[C@H](C(N)=O)[C@H]1C(=O)O[C@H](c3ccccc3)[C@H](c3ccccc3)N1[C@@H]2c1ccccc1OCCO`, the composite z-score in assay [1] turned out to be 0.491; in assay [6] it was 0.662; in assay [7] it was 0.126; in [8], 0.918; in [9], 0.815; in assay [10], 1.19. The composite z-score in assay [12] was 0.144. Moreover, the z-score in assay [2] was -4.01 (inactive); in [3] it was 1.67 (inactive); in [4], 0.362 (inactive); in [5] it was 0.406 (inactive); in assay [11], 0.582 (inactive); in [13], 3.59 (inactive). The z-score in [14] was 1.14 (inactive); in [15], -0.0776 (inactive); in assay [16] it was 1.2 (inactive); in assay [17], 0.404; in assay [18], 1.56 (inactive); in assay [19], 1.43 (inactive). Moreover, the z-score in [20] stood at 0.483.

Consider `COCCOC(=O)N1C(=O)[C@@]2(c3cc(C#Cc4ccc(OC)cc4)ccc31)[C@H](C(=O)N1CCN(c3ncccn3)CC1)[C@H]1C(=O)O[C@H](c3ccccc3)[C@H](c3ccccc3)N1[C@@H]2c1ccc(OCCO)cc1`, for which the composite z-score was 0.044 in assay [1]; 0.531 in [6]; 0.397 in assay [7]; -0.0983 in assay [8]; 0.33 in [9]; 1 in assay [10]. In assay [12], the composite z-score was determined as 0.327. Further, the z-score is -0.151 (inactive) in [2]; -0.118 (inactive) in assay [3]; -0.606 (inactive) in assay [4]; -0.242 (inactive) in [5]; -0.541 (inactive) in assay [11]; 10.1 (active) in assay [13]. For the same compound, the z-score in assay [14] was 2.52 (inactive); in [15], 0.493 (inactive); in assay [16] it was 1.04 (inactive); in [17] it was -0.21; in assay [18] it was 1.51 (inactive); in assay [19], 0.337 (inactive). Further, the z-score in [20] is -0.0992.

For `COC(=O)[C@@]1(Cc2ccc(F)cc2)[C@@H]2C(=CC(=O)[C@H]2CC(=O)C(=O)N(C)C)CN1C(=O)c1ccccc1`, the composite z-score in assay [1] was 0.392; in [6] it was 1.7; in [7], 0.38; in assay [8], -0.441; in assay [9], 0.283; in assay [10], -0.367. For the same compound, the composite z-score in assay [12] was 0.589. For the same compound, the z-score is -3.59 (inactive) in [2]; 0.504 (inactive) in [3]; -0.179 (inactive) in assay [4]; -0.196 (inactive) in assay [5]; -0.975 (inactive) in [11]; 3.38 (inactive) in assay [13]. Also, the z-score in assay [14] was 1.81 (inactive); in assay [15] it was -0.25 (inactive); in assay [16], 1.45 (inactive); in assay [17] it was 0.172; in [18], 0.507 (inactive); in assay [19], 1.3 (inactive). The z-score in [20] is -0.494.

Turning to `O=C(CS)NCCCCCNC(=O)[C@@H]1C[C@@H]2C(=O)N[C@@H](Cc3ccccc3)C(=O)N2[C@@H]1c1ccc(O)cc1`, the composite z-score was 0.835 in [1]; -0.859 in assay [6]; -0.128 in assay [7]; 0.489 in [8]; 0.845 in [9]; 0.981 in assay [10]. In assay [12], this compound came in with a composite z-score of 0.0839. The z-score is -0.0984 (inactive) in assay [2]; -0.616 (inactive) in [3]; 0.692 (inactive) in [4]; -0.981 (inactive) in assay [5]; 0.942 (inactive) in assay [11]; 10.1 (active) in assay [13]. The z-score in assay [14] is 1.07 (inactive); in assay [15], -0.676 (inactive); in assay [16], 0.325 (inactive); in assay [17], -0.205; in assay [18] it was 0.727 (inactive); in [19], -0.142 (inactive). Further, in assay [20], the z-score was determined as 0.0233.

For the compound `C#C[C@@H](CC)O[Si](C#Cc1ccc(Oc2ccccc2)cc1)(C(C)C)C(C)C`, the composite z-score in assay [1] was 0.142; in assay [6], -0.149; in [7], -0.0736; in assay [8] it was 0.293; in assay [9], 0.321; in assay [10], 0.486. In [12], this compound returned a composite z-score of 0.0404. For the same compound, the z-score was -0.533 (inactive) in assay [2]; 0.159 (inactive) in [3]; -0.738 (inactive) in assay [4]; 0.0319 (inactive) in [5]; -0.49 (inactive) in [11]; 0.788 (inactive) in assay [13]. For the same compound, the z-score in [14] was 1.4 (inactive); in assay [15], -1.4 (inactive); in assay [16] it was 0.335 (inactive); in assay [17], -0.724; in [18], 0.278 (inactive); in assay [19], -0.366 (inactive). The z-score in assay [20] is -1.51.

For `CO[C@@H]1COC(=O)CC=C[C@@H](C)[C@@H]2C=C[C@H](O)[C@@H](COC(=O)CCC[C@H]1C)O2`, the composite z-score in [1] is 0.0796; in [6], 1.35; in assay [7], -0.118; in assay [8], 0.858; in [9], 1.6; in assay [10] it was 1.55. This compound also gave a composite z-score in assay [12] of 0.425. In addition, the z-score in [2] is -0.493 (inactive); in [3] it was 0.0169 (inactive); in assay [4] it was -2.36 (inactive); in assay [5] it was -1.91 (inactive); in assay [11], -0.457 (inactive); in assay [13], -0.977 (inactive). Further, the z-score in assay [14] is -1.66 (inactive); in assay [15], -0.184 (inactive); in assay [16], -2.26 (inactive); in assay [17], 0.49; in assay [18], -0.521 (inactive); in [19], 0.319 (inactive). The z-score in [20] worked out at 0.312.
